Among the data in PubChem BioAssay are RAM network inhibition values, retold here.

A number with no mark means an inactive call.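 How the source made its calls: active means RAM network inhibition above 8.4% in each of two replicates, 3 SD over the compound average; inconclusive means above 8.4% inhibition in only one replicate; inactive means 8.4% inhibition or less in each replicate.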

This assay in a line: RAM signaling pathway blockade in yeast – S. cerevisiae, Pdr1DBD-CYC8 efflux-inhibited sensitized strain, primary screen (AID 1298).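 Further: 0% = DMSO untreated cells without growth and 100% = 10 µM 1-NA-PP1 full growth; higher means more yeast growth rescued from 5-FOA killing.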 The note with it: S. cerevisiae cbk1-as DSE1-URA3 strain, 5-FOA growth OD615, 2 d; at 50 µM; hits give high values.
As to `O=C1CCCC2=C1C(c1cccnc1)Nc1ccccc1N2` (configuration not stated), the RAM network inhibition is 4.54%. `CCCOC(=O)COc1cc(C)cc2oc(=O)c3c(c12)CCC3`: the RAM network inhibition was 4.39%. `COc1cccc(OCC(=O)N2CCN(C)CC2)c1`: the RAM network inhibition was 0.31%. To `CCc1sc(C(=O)N2CCC3(CC2)OCCO3)cc1Br` belongs 1.59%; to `COc1cc2c(cc1OC)-c1c(OC)c(OC)cc3c1C(C2)N(C)CC3` (configuration not stated), 6.23%. To `CCOC(=O)c1cncn1C(C)c1ccccc1` (configuration not stated) belongs 3.01%. The figure for `CN1C(=O)C(Cc2cccs2)C(=O)N(C)C1=O` is 4.94%.

Regarding `O/N=C/c1c[nH]c2ccccc12`, the RAM network inhibition was 3.59%. As for `C=C(C)c1cccc(C(C)(C)NC(=O)NC2CN3CCC2CC3)c1` (configuration not stated), the RAM network inhibition was 0.82%. With `Nc1ccc(S(=O)(=O)N2CC3CC(C2)c2cccc(=O)n2C3)cc1` (configuration not stated), the RAM network inhibition was 0.37%.

As to `CCCCCCn1c(=O)c(C(=O)Nc2ccncc2)c(O)c2ccccc21`, the RAM network inhibition is -1.58%.

For the molecule `CCCCCP(=O)(O)c1ccccc1`, the RAM network inhibition was 2.16%. To `CN1CCN(c2ccc(NC(=O)C(C)(C)C)cc2)CC1` belongs 5.29%; to `CCCOc1ccccc1C1SCC(=O)Nc2c1c(=O)[nH]n2C(C)CCC` (configuration not stated), 1.25%; to `CC(C)CC1C(C#N)=C(N)Oc2c1c(=O)oc1ccccc21` (configuration not stated), 8.07%. The figure for `CC12CN3CC(C)(CN(C1)C3c1cccnc1)C2=O` (configuration not stated) is 9%; for `CN1CCN(CCC(C#N)(c2ccccc2)c2ccccc2)CC1` it is 0.63%; for `CCOC(=O)c1c(C)c(P(=S)(N2CCOCC2)N2CCOCC2)n(C)c1C` it is 2.36%.

As for `O=C(Cc1ccc(Br)cc1)N1CCN(Cc2ccccc2)CC1`, the RAM network inhibition is 5.41%. The figure for `Cc1ccc2c(c1)C1CN(C)CCC1N2C(=O)Cn1nnc(-c2ccccc2F)n1` (configuration not stated) is 3.31%. As to `COc1ccc(C2C(C(=O)N3CCC4(CC3)OCCO4)CC(=O)N2c2ccc(OC)cc2)cc1` (configuration not stated), the RAM network inhibition was 5.09%. Turning to `Clc1cccc(CN2CCCCC2c2cccnc2)c1` (configuration not stated), the RAM network inhibition is -0.74%.

Turning to `C=Cn1ccnc1P(=S)(c1ccn(C)c1)c1nccn1C=C`, the RAM network inhibition was 1.45%.

Consider `Cc1nn(C2CCOC(C)(C)C2)c2c1C(c1ccc3c(c1)OCO3)SCC(=O)N2` (configuration not stated), for which the RAM network inhibition was 1.2%.

Take `COCCOC(=O)C1=C(N)OC(C)=C(C(=O)OC)C12C(=O)Nc1ccccc12` (configuration not stated): the RAM network inhibition was 3.95%.

On to `O=C(CN1CC(c2ccccc2)CC1=O)NCc1ccc(F)cc1` (configuration not stated), for which the RAM network inhibition is -0.21%. Regarding `O=c1c2ccccc2nc(-c2cccs2)n1-c1cnccn1`, the RAM network inhibition is 2.35%. With `COc1ccc(CC2C(=O)NC(=O)N(c3ccccc3)C2=O)c(OC)c1` (configuration not stated), the RAM network inhibition is 0.67%. To `CC1(C)CC(n2[nH]c(=O)c3c2NC(=O)CSC3c2ccc(F)cc2)CCO1` (configuration not stated) belongs 4.89%; to `Cc1cc(OCC(=O)NC2CCS(=O)(=O)C2)c2c3c(c(=O)oc2c1)CCC3` (configuration not stated), 2.75%; to `COc1cc(C2SCC(=O)Nc3c2c(=O)[nH]n3C2CCCCCC2)cc(OC)c1OC` (configuration not stated), 2.76%.

In the case of `Cc1c(C(=O)N2CCC3(CC2)OCCO3)oc2ccc(S(=O)(=O)N3CCOCC3)cc12`, the RAM network inhibition is 1.19%. The figure for `FC(F)(F)/C(=N\P(=S)(N1CCOCC1)N1CCOCC1)N1CCOCC1` is 5.4%; for `O=C(CN1CCOCC1)c1ccc2cc[nH]c2c1` it is 1.57%. To `Cc1nc2ccc(Cl)cn2c1P(=S)(N1CCOCC1)N1CCOCC1` belongs 5.03%; to `COc1cccc(N2C(=O)CC(=O)NC2=O)c1`, 1.99%. To `COc1cc2c(cc1OC)C(C(=O)N1CCC3(CC1)OCCO3)C(c1ccccc1F)N(C)C2=O` (configuration not stated) belongs 0.57%.
